USP28 inh: blocks human USP28 ubiquitin-rhodamine cleavage | 3% of 47,000 active | Q96RU2 | AID 1645857 | purified USP28, Ub-rhodamine cleavage fluorescence, 30 min | inhibition, % at 25 µM
USP30 block: inhibitors of human USP30 deubiquitinase | Q70CQ3 | purified USP30, Ub-rhodamine cleavage fluorescence | inhibition, % at 25 µM | 5.3% of 47,000 active | AID 1645860
USP17 inh: blocks human USP17 ubiquitin-rhodamine cleavage | A8MUK1 | purified USP17, Ub-rhodamine cleavage fluorescence, 3 h | inhibition, % at 50 µM | 6.5% of 47,000 active
Target sequence (A8MUK1 whole entry, looked up): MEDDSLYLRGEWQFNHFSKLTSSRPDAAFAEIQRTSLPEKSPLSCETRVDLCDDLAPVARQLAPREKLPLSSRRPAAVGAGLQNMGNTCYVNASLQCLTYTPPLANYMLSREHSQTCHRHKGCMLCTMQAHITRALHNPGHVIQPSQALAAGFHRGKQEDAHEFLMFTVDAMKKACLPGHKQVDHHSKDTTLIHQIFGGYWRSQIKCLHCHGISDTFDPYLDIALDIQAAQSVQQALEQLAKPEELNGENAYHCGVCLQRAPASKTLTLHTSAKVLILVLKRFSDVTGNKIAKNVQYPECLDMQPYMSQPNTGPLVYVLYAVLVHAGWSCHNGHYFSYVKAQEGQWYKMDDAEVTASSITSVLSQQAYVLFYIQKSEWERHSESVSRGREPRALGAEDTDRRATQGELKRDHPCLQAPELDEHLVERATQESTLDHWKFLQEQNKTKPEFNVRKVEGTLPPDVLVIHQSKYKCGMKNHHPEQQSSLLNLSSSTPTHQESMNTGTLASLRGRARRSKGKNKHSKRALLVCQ
Of the large screens only hits and unclear results are named; the others gave an inactive call. Rows were chosen to be rich in hits. Some 11% of all compounds tested hit in one or more screens of this group. No stated cut-off is given here; in the data, active means inhibition above about 30%; inactive means the rest.

CCC(Oc1ccccc1OC)C(=O)N1CC(=O)Nc2ccccc21 (configuration not stated)	none
Cc1ccccc1NC(=O)Cn1cncc(-c2nc(-c3ccccc3)cs2)c1=O	USP17 inh 60.2
COc1ccc(OC)c(N(C(=O)CCCC(=O)Nc2ccccn2)C(C(=O)NC2CCCCC2)c2ccc(F)cc2)c1 (configuration not stated)	USP17 inh 35.3
O=C(Cc1ccc(-n2c(=O)[nH]c3ccccc3c2=O)cc1)N1CCN(c2ccccc2)CC1	none
Cc1cccc(N2CCN(C(=O)c3noc4ncnc(N5CCOCC5)c34)CC2C)c1 (configuration not stated)	none (no result: USP28 inh, USP30 block)
COc1ccc(CNC(=O)Cc2c(C)n[nH]c2C)c(OC)c1	none
Nc1c(C(=O)c2cccs2)oc2nc(-c3ccccc3)cc(-c3ccco3)c12	none
O=C(NNc1ncc(C(F)(F)F)cc1Cl)c1cccn1-c1ncc(C(F)(F)F)cc1Cl	none
O=C(Cn1nc2ccc(C(=O)NCc3ccccc3)cn2c1=O)Nc1ccc2c(c1)OCO2	USP17 inh 52.2
COc1cc(NC(=O)Cc2cn3ccccc3n2)cc(OC)c1	none
O=C(Nc1nccnc1C(=O)NCc1ccccn1)c1ccccc1	none
CC(OC(=O)c1c2c(nc3ccccc13)CCC(C(C)(C)C)C2)C(=O)Nc1cccc([N+](=O)[O-])c1 (configuration not stated)	none
COc1ccc(CNc2ccc(-c3ccccc3)nn2)cc1	USP17 inh 36.8
COc1ccc(CC(=O)N(Cc2nc3nc(C)cc(C)n3n2)c2ccc(C)cc2)cc1	none
CC(=O)c1sc(NC(=O)c2ccccc2-c2ccc(C(F)(F)F)cc2)nc1C	USP30 block 38.5, USP17 inh 64.5
CCC(Cc1ccccc1)NC(=O)c1cc2sc(Cl)cc2n1C (configuration not stated)	none
O=c1ccc(-c2noc(CCC3CCCC3)n2)c[nH]1	USP28 inh 43
CC(=O)N1CCCCC[C@@H]2[C@@H]1[C@H](c1cccc(F)c1)CN2C(=O)c1ncc[nH]1	none
O=C(Nc1cccc2cnccc12)N1CCCCCC1	USP17 inh 34
CN(C)S(=O)(=O)c1ccc(N2CCCC2)c(C(=O)Nc2ccc(-c3cn4ccsc4n3)cc2)c1	USP28 inh 32, USP30 block 38, USP17 inh 52
CCc1ccc(C2CN3C(=O)CN(Cc4ccco4)C(=O)[C@]3(C)c3[nH]c4ccccc4c32)cc1 (some centres not stated)	none
O=C(NCCN1CCCCC1)C1CCCN(c2nc3ncccc3n3cccc23)C1 (configuration not stated)	none
O=C(NCc1ccc2c(c1)OCO2)c1ccsc1	none
Cc1cc(C)cc(N2CC(C)Cn3c2nc2c3c(=O)n(CC(=O)OCc3ccccc3)c(=O)n2C)c1 (configuration not stated)	none
CN1Cc2[nH]cnc2C[C@H]1C(=O)NCc1ccc(C(F)(F)F)cc1	none
O=C(c1ccccc1)N1CCCC1c1cccc(Cc2ccccc2)n1 (configuration not stated)	none
CCc1nccn1Cc1nc(-c2ccc(OC)c(OC)c2)no1	none
COc1ccc(Cl)cc1NC(=O)CSc1nnc(Cc2cccn2C)n1CCc1ccccc1	none
O=C(NCc1ccc(Cl)cc1)Nc1cccc2ccccc12	USP30 block 35, USP17 inh 68
Cc1ccn2c(=O)cc(COc3cccc(NC(=O)Nc4ccc(F)cc4)c3)nc2c1	USP17 inh 37.5
CN1CCC(N2CCC[C@H]2c2nc(-c3ccc(-c4ccncc4)nc3)no2)CC1	none
CC(=O)N[C@@H]1C[C@H](c2ccc(F)cc2)O[C@@H]2CCC[C@@H]12	none
O=C(NC1CCCC1)C(c1ccncc1)N(C(=O)c1ccco1)c1ccc2c(c1)OCCO2 (configuration not stated)	none
O=C(NCCc1c[nH]c2ccc(F)cc12)c1cn2cc(Cl)ccc2n1	none
COc1ccc2[nH]c3c(=O)n(Cc4ccncc4)cnc3c2c1	none
O=C(c1cccc(F)c1)N1C[C@@H]2OCC(=O)N(C3CCOCC3)[C@H]2C1	none
COC(=O)C1C2CCC(C2)C1C(=O)OCC(=O)c1ccc(-c2ccccc2)cc1 (configuration not stated)	none
O=C(NCCc1nc(-c2ccc3c(c2)OCO3)n[nH]1)c1cccc(Br)c1	USP17 inh 38
Cc1csc2nc(COC(=O)c3cccc(NC(=O)C(C)(C)C)c3)cc(=O)n12	none
Cc1c(CCC(=O)N2CCCC(c3ccc4cn[nH]c4n3)C2)cnn1C (configuration not stated)	none
c1ccc(COc2ccc3[nH]c4c(c3c2)CCCCCC4)cc1	USP17 inh 41.7
Cn1c(=O)c(C(=O)Nc2ccc(N3CCOCC3)cc2)nc2ccccc21	none
O=C(Nc1ccccc1)c1cn(-c2ncccc2-c2nc(C3CC3)no2)cn1	none
Cc1noc(-c2cccn(Cc3noc(-c4ccccc4C)n3)c2=O)n1	none
O=C(/C=C/c1ccc(OCc2cccc(Cl)c2)cc1)NC1CCCC1	USP17 inh 36
COc1ccc(CCn2c(=O)[nH]c3cc(C(=O)NCc4ccco4)ccc3c2=O)cc1OC	none
O=C(NC1CCCc2ccccc21)c1cc(=O)[nH]c2ccccc12 (configuration not stated)	USP17 inh 41
Cc1c(CC(=O)NCC(=O)O)c(=O)oc2cc3c(cc12)CCC(C)(C)O3	none
O=C(c1ccccc1F)N1CCCCC1c1nncn1CC1CC1 (configuration not stated)	none
COc1ccc(-c2nn(-c3ccccc3)cc2C(=O)OC(C(=O)Nc2cccc(OC)c2)c2ccccc2)cc1 (configuration not stated)	none
COc1ccc(-c2cc(C(=O)Nc3n[nH]c4nc(C)ccc34)[nH]n2)c(OC)c1	USP17 inh 31.8
O=C1COc2ccc(C(=O)Nc3cccc4ncccc34)cc2N1	USP17 inh 36.7
CC(=O)N1CCCCCC1C1CCN(Cc2nnnn2-c2ccccc2)CC1 (configuration not stated)	none
O=C(NCc1ccccc1)c1ccc2c(=O)n(-c3ccccc3)c(=O)[nH]c2c1	USP17 inh 66.2
NS(=O)(=O)c1ccc(CCNC(=O)c2ccc(S(=O)(=O)Nc3ccccc3F)cc2)cc1	none
CNc1cccc(C2CN(C(=O)c3n[nH]c4c3CCC4)CCO2)n1 (configuration not stated)	none
Cn1cnc2c(C(=O)NCc3cccc(F)c3)nn(-c3ccccc3)c2c1=O	none
O=C(c1ccccc1F)N1CCN(c2nc(-c3ccc(Cl)cc3)no2)CC1	USP30 block 43.9
O=S(=O)(Nc1ccc(Oc2ccccc2)cc1)c1ccccc1F	USP28 inh 32, USP30 block 41, USP17 inh 34
Cn1c(C(=O)NCc2ccc(F)cc2)cc2sc(Cl)cc21	USP30 block 34
Cc1noc(C)c1COc1cccc(C(=O)Nc2cc(Cl)ccc2-n2cncn2)c1	USP28 inh 52.1, USP17 inh 38.1
O=C(CCn1c(=O)c2sccc2n(Cc2ccc([N+](=O)[O-])cc2)c1=O)NCc1ccccc1	USP30 block 50, USP17 inh 52
Brc1ccccc1Cc1nc(-c2ccn3cnnc3c2)no1	none
O=C(O)CCCCCN1C(=O)CC(c2ccc(Cl)cc2)CC1=O	USP28 inh 31.8, USP17 inh 76.4
O=C(Cc1c(C(=O)O)[nH]c2ccccc12)NC1CCCc2ccccc21 (configuration not stated)	none
CC1(C)Cc2c(c(-c3ccco3)nc3sc4c(NCCCN5CCOCC5)ncnc4c23)CO1	none
C[C@@H]1CC[C@]2(C(=O)O)CC[C@]3(C)C(=CCC4[C@@]5(C)CC[C@H](O)C(C)(C)C5CC[C@]43C)C2[C@H]1C (some centres not stated)	USP30 block 34.7
CN1[C@H]2CCN(c3ncccn3)CC[C@@H]2Oc2ccccc2S1(=O)=O	none
COc1c2c(cc3c1C(c1nnnn1-c1ccc(C)cc1)N(C)CC3)OCO2 (configuration not stated)	none
C1CNCC(CCc2nc(N3CCCC3)nc3c2CNCC3)C1 (configuration not stated)	USP28 inh 31.0

Bioassay records from PubChem BioAssay.
